# Screening data from PubChem BioAssay.
# Only some compounds are listed: those with a hit (about 5.5% of all), similar ones and a draw of the others.
# a7 integrin act – qHTS for Activators of Integrin-Mediated Alleviation for Muscular Dystrophy; alpha7betagal myoblasts, beta-gal FDG fluorescence, 48 h; Potency, µM (highest dose often 38.3 µM), for inactives: top-dose activation, hits mostly activators; 350,000 tested, 0.064% active;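 note: 100% = response of the positive control SU9516; nearly all actives have a fitted effect of over 60% in size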
#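 Alpha7betagal+/- myoblasts (passage 13) were plated 16-24 hr, then exposed to compounds (1:260 dilution of DMSO stock) for 48 hours at 37C. After MPER lysis, β-galactosidase reporter activity was read as FDG fluorescence (ex 480/em 540) after 30 minutes.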
# uPA generation – qHTS for Inhibitors of Cell Surface uPA Generation; cell surface uPA generation assay, qHTS; Potency, µM (series often up to 38.3 µM), inactives show top-dose activity change, negative = inhibition, actives largely listed as inhibitors; 330,000 tested, 0.31% active; AID 540303, 2011; active = well fitted inhibition curve with a large enough effect; inconclusive = small, poorly fitted or top-dose-only effect; inactive = no such curve, though single readings can be large or run the other way; tested in mouse RAW 264.7 cells; note: % is set by controls: 0 for no effect and ±100 for the full control effect; nearly all actives have a fitted effect of over 55% in size
# Gal4-VP16 FLuc – VP16 counterscreen qHTS for inhibitors of ROR gamma transcriptional activity; Drosophila S2 Gal4-VP16 UAS-luciferase, luminescence, 20 h; Potency, µM (top dose mostly 53.6 µM), inactives show top-dose activity, negative = inhibition, actives largely listed as inhibitors; 310,000 tested, 3.5% active; AID 2546, 2010;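 note: Gal4-VP16 expression switched on by copper sulfate through the metallothionein promoter; % is set by controls: 0 for no effect and ±100 for the full control effect; nearly all actives have a fitted effect of over 50% in size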
# BCR signal inh – qHTS Assay to Find Inhibitors of Chronic Active B-Cell Receptor Signaling; ABC-DLBCL IkBa-CBG/CBR reporter, luminescence ratio, 4 h; Potency, µM (titrated, usually from 46.1 µM), without a hit: at the highest dose activity change, negative = inhibition, usual class: inhibitors; 340,000 tested, 0.05% active; AID 493014, 2011; active = well fitted inhibition curve with a large enough effect in the signal ratio, with a control signal flat, not every such curve was filed as active; inconclusive = small, poorly fitted or top-dose-only effect, or effect the other way, or a change in a side signal; the % refers to the signal ratio;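 note: plate controls were basal doxycycline-induced cells for no effect and cells given 10 µM MG132 for full effect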
#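 Cell line TMD8 (human ABC DLBCL), stably expressing tet-inducible CBG68-IkBa fusion and CBR; IMDM/0.5% FBS; cpd up to 46 uM; dox induction, 4 h, 37C/5% CO2; dual luminescence; green/red ratio; MG132 control.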
# Mito fusion yeast – qHTS Assay for Small Molecule Inhibitors of Mitochondrial Division or Activators of Mitochondrial Fusion; AID 485298, 2010; S. cerevisiae fusion-defective mutant growth rescue, CellTiterGlo 48 h; 320,000 tested, 0.23% active; Potency, µM (doses to about 46.1 µM), inactives show top-dose growth rescue (activation), hits mostly activators; note: % of control where 0% means no effect; nearly all actives have a fitted effect of over 45% in size
#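 Read-out: ATP-based luminescence (CellTiterGlo, 10 min ambient) reporting growth of fusion-defective ts yeast after 48 hours at 37C on glycerol/ethanol YPEG medium in the presence of compound.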
# RORgamma inh – qHTS for inhibitors of ROR gamma transcriptional activity. Nuclear receptor ROR-gamma (Mus musculus), P51450. Drosophila S2 Gal4-RORgamma UAS-luciferase reporter, 20 h. Potency, µM (top dose mostly 53.6 µM), inactives show top-dose activity change, negative = inhibition, usual class: inhibitors. 310,000 tested, 5.4% active; note: % is set by controls: 0 for no effect and ±100 for the full control effect; nearly all actives have a fitted effect of over 60% in size
# Target sequence (P51450 whole entry, looked up, the tested form may be a part): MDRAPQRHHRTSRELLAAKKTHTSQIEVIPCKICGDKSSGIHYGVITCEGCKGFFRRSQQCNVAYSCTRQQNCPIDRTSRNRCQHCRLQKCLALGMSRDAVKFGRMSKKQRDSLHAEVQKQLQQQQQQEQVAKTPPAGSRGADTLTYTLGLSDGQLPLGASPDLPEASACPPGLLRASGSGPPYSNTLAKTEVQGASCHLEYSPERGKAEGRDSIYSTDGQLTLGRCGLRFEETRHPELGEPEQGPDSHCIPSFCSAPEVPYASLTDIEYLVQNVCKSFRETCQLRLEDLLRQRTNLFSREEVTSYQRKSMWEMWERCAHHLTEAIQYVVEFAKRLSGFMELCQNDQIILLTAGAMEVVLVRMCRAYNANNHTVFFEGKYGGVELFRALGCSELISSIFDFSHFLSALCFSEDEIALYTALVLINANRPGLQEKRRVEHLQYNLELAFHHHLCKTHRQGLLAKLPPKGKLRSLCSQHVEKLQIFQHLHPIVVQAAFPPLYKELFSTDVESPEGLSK
#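 ROR gamma transcriptional activity was tracked as Gal4-UAS luciferase output in stably transfected Drosophila Schneider cells, with compound added 1 hr before 700 uM copper sulfate induction and a 20 hr ambient-temperature incubation.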
# * hit, by the source's call; u = inconclusive; x = no result shown; [ ] = dose if it differs, or a comment. Unless noted, calls come from the whole dose curve; as a rule, active = well fitted curve in the direction sought with a large enough effect; inconclusive = small, poorly fitted or top-dose-only effect, or another doubt; inactive = no such curve, though single readings can be large; an effect the other way counts as inactive or inconclusive. Potency is the fitted concentration of half-maximal effect.
SMILES,a7 integrin act,uPA generation,Gal4-VP16 FLuc,BCR signal inh,Mito fusion yeast,RORgamma inh
CC(C)CNC(=S)N(CCCN(C)C)Cc1cc2cc3c(cc2[nH]c1=O)OCCO3,-6.9%,-3.4%,-6.4%,u,1.0%,-0.6%
COc1ccc(-c2nnc(Nc3nc4c(OC)cccc4s3)o2)cc1,-45.0%,-3.2%,12.6µM*,u,-1.2%,11.2µM*
O=C(c1ccccc1)N1N=C(C(F)(F)F)CC1(O)c1ccccc1 (stereo unspecified),13.0%,-26.5%,u,-17.3%,0.9%,-24.1%[1.91 µM]
CC(NC(=O)c1cc(COc2ccc3ncccc3c2)on1)c1ccc(F)cc1 (stereo unspecified),-50.6%,u,7.08µM*,4.6%,4.9%,u
CCCn1c(NC(=O)c2cccc(S(=O)(=O)N3CCCC3)c2)nc2ccccc21,-4.2%[7.66 µM],-14.3%,6.31µM*,u,16.6%,2.82µM*
COc1ccc(/C=N/NC(=O)CSCC(=O)Nc2ccccc2)cc1OC,-9.3%,-10.7%,-4.7%,-21.1%,0.4%,14.9%
C=CCn1c(COc2ccccc2)nnc1SCC(=O)N/N=C/c1ccc(C)cc1,-8.3%,-1.5%,-0.1%,2.0%,-2.7%,0.1%
CN1/C(=C\C(=O)C[n+]2cccc(Br)c2)C(C)(C)c2ccccc21,-44.4%,1.6%,12.6µM*,9.6%,-1.2%,11.2%
Nc1nnc(SCC(=O)OCC(=O)c2ccccc2)s1,20.5%,-0.7%,3.3%,7.8%,31.6µM*,1.0%
COc1cc(C(=O)NNC(=O)c2ccccc2OCc2c(C)noc2C)cc(OC)c1OC,-41.0%,-11.5%,x,-9.7%,7.0%,x
O=C(Cc1ccc([N+](=O)[O-])cc1)Nc1nccs1,-47.8%,5.5%,-27.5%,6.9%,-2.2%,-0.3%
Cc1ccc(NC(=S)NCCc2ccc(F)cc2)c(C)c1,2.8%,0.9%,5.01µM*,-1.5%,10.2%,4.47µM*
O=C(C1COc2ccccc2O1)N1CCN(Cc2ccc(Br)cc2F)CC1 (stereo unspecified),-18.3%,-4.3%,-21.9%,0.1%,11.2µM*,u
COc1ccc(-n2c(=O)c(C)nc3cnc(N(C)C)nc32)cc1,x,x,-4.1%,x,x,12.4%
Cc1ccc(-c2c(C(=O)N/N=C/c3ccc4c(c3)OCO4)nnn2-c2nonc2N)cc1,-16.7%,4.7%,0.6%,6.2%,13.2%,-18.3%
O=C1NC2(CCSC2)C(=O)N1CC(=O)N(Cc1ccccc1)C1CCS(=O)(=O)C1 (stereo unspecified),-14.1%,-3.1%,10.1%,4.0%,-1.8%,-22.7%
O=C(N/N=C/c1ccc(Cl)cc1Cl)c1cccc(F)c1,-15.8%,x,u,-23.7%,-3.0%,11.2µM*
CC(C)(C)c1cc(Cl)c(O)c(NC(=S)NC(=O)c2cccnc2)c1,0.1%,u,0.891µM*,-2.7%,6.7%,0.159µM*
C=C1CCN(C(Cc2ccccc2)C(=O)N2CCOCC2)S(=O)(=O)c2ccccc21 (stereo unspecified),x,x,15.1%,x,x,2.3%
O=C(NC1CCCCC1)C1CC(=O)N(c2ccccc2)C1 (stereo unspecified),1.2%,-2.0%,0.0%,5.5%,2.1%,0.5%
COc1ccccc1C(=O)Nc1nc2cc3c(cc2s1)OCO3,u,-2.5%,-11.4%,u,-2.7%,5.9%
Cc1ccccc1C(=O)NC(=S)Nc1ccc(Oc2ccc(Cl)cc2)cc1,21.7%,6.1%,11.2µM*,8.5%,-6.6%,3.16µM*
CN(CCC#N)C(=O)COC(=O)c1cc(Cl)cc(Cl)c1N,7.4%,-5.2%,4.8%,-6.9%,3.8%,3.7%
CCCc1nnc(NC(=O)c2cccc(OC)c2)s1,-7.4%,-3.1%,-16.5%,u,1.0%,7.08µM*
Cc1c(C(=O)Nc2ccncc2)oc2ccccc12,-9.5%,x,-3.4%,-4.3%,-3.5%,18.5%
SMILES,a7 integrin act,uPA generation,Gal4-VP16 FLuc,BCR signal inh,Mito fusion yeast,RORgamma inh
CCN(C(=O)c1ccc2c(c1)N(Cc1cccc(Cl)c1)C(=O)c1ccccc1S2=O)c1ccccc1 (stereo unspecified),x,x,x,18.2%,x,x
COc1cccc(C2=CC(c3cccc(OC)c3OC)n3nnnc3N2)c1 (stereo unspecified),-14.3%,-12.2%,-18.5%,-19.4%,8.9%,3.16µM*
CSCC(=O)N1CCCC(CO)(Cc2ccccc2C)C1 (stereo unspecified),-11.6%,1.8%,9.6%,u,22.4µM*,u
COc1ccc(Br)c(C(=O)Nc2ccc(F)cc2)c1,-7.9%,0.1%,4.0%,u,-6.6%,-0.2%
Cc1ccc(C(=O)NN2CCOCC2)cc1[N+](=O)[O-],1.1%,1.5%,-6.7%,0.7%,-8.3%,-10.2%
Cc1ccc(/C=N/n2c(-c3ccc(Cl)cc3)n[nH]c2=S)s1,-20.0%,-2.7%,-29.8%,4.0%,1.4%,1.41µM*
Cc1cc(C)cc(/C=C/C2OCC(O)C2Oc2ccc(C3CCCC3)cc2)c1 (stereo unspecified),x,x,-3.0%[10 µM],x,x,1.3%[10 µM]
CCOC(=O)c1sc(NC(=O)C2CC(=O)N(c3ccc(OC)cc3)C2)nc1C (stereo unspecified),-21.3%,-1.1%,-2.5%,-17.5%,-14.9%,-0.1%
S=c1[nH]nc(-c2ccc(Cl)cc2Cl)n1Cc1ccccc1,8.0%,2.5%,5.62µM*,u,16.7%,2.82µM*
CC(=O)c1ccc(NC(=O)c2c(C)nn(-c3ccccc3)c2Cl)cc1,-5.7%,1.6%,u,-13.9%,2.0%,11.2µM*
CC1(C)CC(=O)C2=C(C1)Oc1nc3ccccc3cc1C2C(C#N)C#N (stereo unspecified),-12.8%,-8.0%,u,u,-14.2%,3.16µM*
CCCCNC(=O)CSc1nc2ccc(N3CCOCC3)cc2c(=O)n1CCc1ccccc1,-14.1%,6.6%,7.94µM*,u,8.2%,7.94µM*
COc1ccc(/C=C2\NC(=S)N(CC3CCCO3)C2=O)c(OC)c1C (stereo unspecified),-16.1%,-9.6%,u,4.3%,1.6%,u
CCCS(=O)(=O)c1nc(S(=O)(=O)c2ccc(C)cc2)c(N2CCc3ccccc3C2)s1,22.8%,-0.4%,u,u,15.0%,8.91µM*
Cc1ccc(C)c(SCC(=O)Nc2nnc(-c3ccccc3)o2)c1,-28.7%,2.9%,5.01µM*,u,-7.6%,2µM*
O=C1N/C(=C/c2ccc(N3CCOCC3)o2)C(=O)N1c1cccc(Cl)c1,-29.0%,3.98µM*,4.47µM*,u,-0.5%,3.55µM*
